Screening data from PubChem BioAssay.
TROY NFkB inh: inhibitors of TROY-driven NF-kB signaling, primary screen, Q293 LMP1-TROYcd cells, NF-kB luciferase, uHTS. Q293 LMP1-TROYcd NF-kB luciferase reporter, 4 h. inhibition, % at 10 µM. 360,000 tested, 0.98% active;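 active means compounds whose plate-normalised and pattern-corrected inhibition of the luciferase reporter signal at the single screening dose is 50% or more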
TWEAK-Fn14 inh: inhibitors of TWEAK-Fn14 signaling, primary screen, luciferase reporter cells, uHTS | inhibition, % at 10 µM | AID 1159606, 2016 | 360,000 tested, 2% active | TWEAK-stimulated Fn14 reporter cells, luciferase luminescence, 8 h; in the data active means inhibition above about 50%
EWS-Fli block: EWS/Fli-driven NR0B1 reporter inhibitors, primary screen, A673 cells, NR0B1 luciferase, luminescence, MLPCN library. viability-normalised. inhibition, % at 12.6 µM. 350,000 tested, 0.67% active;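 active means mean inhibition of at least 50% after viability correction, with every replicate also passing that limit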;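 further: firefly luciferase signal divided by Alamar Blue viability fluorescence both relative to DMSO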
LGR2 inh: inhibitors of bursicon-induced LGR2 CRE-luciferase signal, primary screen, cell-based, HEK293, CRE-luciferase reporter, bursicon stimulation; Drosophila bursicon receptor LGR2 (rickets); bursicon-stimulated, 4 h; inhibition, % at 9.99 µM; 380,000 tested, 0.35% active; AID 720647, 2013;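 active means drop in luminescence signal, shown as inhibition above about 50% in the replicate tests, limit read from the data, passing the limit was not always enough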;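 further: agonist challenge used bursicon conditioned medium at about half maximal strength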
PAX8 reporter: inhibitors of PAX8-driven TPO luciferase reporter, primary screen, RMG-I cells, single concentration; AID 652154, 2013; inhibition, % at 12.6 µM; SteadyGlo, 24 h; 360,000 tested, 1.2% active;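 active means mean replicate inhibition at least 60% with every replicate also reaching 60%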;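 further: luciferase light reporting Pax8 driven TPO promoter activity; plate controls were median of neutral control wells for no effect and mitoxantrone controls for full effect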
* hit, by the source's call. Shown are actives, neighbours in structure and some others; about 2.8% of the full set was active somewhere.

CC(C)CC#Cc1ccc2c(c1)O[C@H](CN(C)Cc1ccc(F)cc1)[C@H](C)CN([C@H](C)CO)S2(=O)=O was read as EWS-Fli block 35.6 and PAX8 reporter 76.3*.
Cc1ccc2nc(-c3ccc(NC(=O)CSc4nccc(=O)[nH]4)cc3)sc2c1 was read as TROY NFkB inh 50.6*, TWEAK-Fn14 inh 23.6, EWS-Fli block -14.2, LGR2 inh -27.9 and PAX8 reporter -143.5.
`COc1ccc(-c2sc3ccc(N4CCOCC4)cc3c2C#CCCO)cc1` gave TROY NFkB inh 2.3, TWEAK-Fn14 inh -6.6, EWS-Fli block 13.1, LGR2 inh 28.1 and PAX8 reporter 65.1*.
For O=C(C[C@@H]1C[C@@H]2c3cc(NS(=O)(=O)c4ccc(F)cc4)ccc3O[C@@H]2[C@@H](CO)O1)NCc1cc(F)ccc1F the results were EWS-Fli block 11.2 and LGR2 inh -9.6.
`COc1ccc(NC(=O)Nc2cccc3c2O[C@H](CN(C)CC2CCCCC2)[C@@H](C)CN([C@H](C)CO)C3=O)cc1` gave EWS-Fli block -5.9 and LGR2 inh -7.2.
Screening COc1cccc(/C=N/NC(=O)CSc2nnc(C)n2-c2ccccc2)c1O returned TROY NFkB inh -41.6 and TWEAK-Fn14 inh -16.9.
`O=S1(=O)CCN(c2ccccc2CC(c2c[nH]c3ccccc23)c2c[nH]c3ccccc23)CC1` gave TROY NFkB inh 27.9, TWEAK-Fn14 inh 63.0*, EWS-Fli block 7.4, LGR2 inh 5.0 and PAX8 reporter 20.2.
For C[C@H]1CCCCO[C@@H](CN(C)Cc2ccc(Cl)c(Cl)c2)[C@@H](C)CN([C@@H](C)CO)C(=O)c2cc(NC(=O)Nc3ccc(C(F)(F)F)cc3)ccc2O1 the results were EWS-Fli block -0.7, LGR2 inh -4.7 and PAX8 reporter 83.3*.
For C[C@@H]1CN([C@@H](C)CO)C(=O)c2cc(NC(=O)NC3CCCCC3)ccc2O[C@@H](C)CCCCO[C@@H]1CN(C)C(=O)Cc1ccccc1 the results were EWS-Fli block 8.5, LGR2 inh -4.9 and PAX8 reporter 15.8.
For CO[C@H]1CN(C)C(=O)c2cc(NC(=O)Nc3ccc(Cl)c(Cl)c3)ccc2OC[C@H](C)NC[C@H]1C the results were EWS-Fli block 9.1, LGR2 inh 21.8 and PAX8 reporter 1.3.
`Cc1ccc2nc(NNC(=O)c3ccc(S(=O)(=O)N4CCc5ccccc5C4)cc3)sc2c1` gave TROY NFkB inh -7.7, TWEAK-Fn14 inh 13.8, EWS-Fli block 26.0, LGR2 inh 34.3 and PAX8 reporter 89.8*.
For CCCCCCc1cc2cc(C(=O)OCC)c(=O)oc2cc1O the results were TROY NFkB inh 2.9, TWEAK-Fn14 inh 41.0, EWS-Fli block 2.7, LGR2 inh -22.6 and PAX8 reporter 16.8.
`Cc1ccc(C(=O)/C=C/c2cn(CN3CCN(C)CC3)c3ccccc23)cc1` gave TROY NFkB inh -37.0, TWEAK-Fn14 inh 8.6 and LGR2 inh -84.7.
`COc1cccc(S(=O)(=O)Nc2ccc3c(c2)C(=O)N(C)C[C@H](OC)[C@H](C)CN(C(=O)Cc2cccnc2)[C@H](C)CO3)c1` gave EWS-Fli block -4.4, LGR2 inh 5.2 and PAX8 reporter -15.0.
For O=C1/C(=C/C=C/c2ccco2)SC(=S)N1c1ccc(O)cc1 the results were TROY NFkB inh 9.8, TWEAK-Fn14 inh 37.0, EWS-Fli block -13.6, LGR2 inh 21.0 and PAX8 reporter -5.7.
For O=C(C[C@@H]1CC[C@@H]2[C@H](COC[C@@H](O)CN2C(=O)Nc2ccc(Cl)c(Cl)c2)O1)NC1CCC1 the results were EWS-Fli block -4.2, LGR2 inh 12.2 and PAX8 reporter 5.1.
Screening COC(=O)C1CCC(=O)N1C(c1ccc(OC)cc1)c1cc(OC)c(OC)c(OC)c1 (stereo not given) returned TROY NFkB inh 3.8, TWEAK-Fn14 inh 13.1, EWS-Fli block 40.4, LGR2 inh 4.3 and PAX8 reporter 75.5*.
Cc1ccccc1Nc1nnc(SCC2CCCCO2)s1 (stereo not given) was read as TROY NFkB inh -20.4, TWEAK-Fn14 inh 33.2, EWS-Fli block -20.8, LGR2 inh -41.2 and PAX8 reporter -147.1.
O=C(C[C@H]1CC[C@@H](NC(=O)NC2CCCCC2)[C@H](CO)O1)NCc1ccccc1 was read as EWS-Fli block -1.5, LGR2 inh 4.5 and PAX8 reporter -4.7.
For OC[C@@H]1CC[C@@H]2O[C@H](CCc3ccc(C#CCc4ccccc4)cc3)[C@@H](n3cc(-c4ccccc4)nn3)C[C@@H]2O1 the results were EWS-Fli block 20.2 and PAX8 reporter 71.6*.
CCCc1nc2c(C)cc(C)cc2c(N)c1CC was read as TROY NFkB inh 3.4 and TWEAK-Fn14 inh -9.9.
`COc1ccc(C(=O)Nc2nnc(S(=O)(=O)Cc3ccccc3)s2)cc1` gave TROY NFkB inh -4.4, TWEAK-Fn14 inh -21.0, LGR2 inh -0.9 and PAX8 reporter -12.4.
`O=C(CSc1ncccc1-c1nc2ccccc2[nH]1)N1CCCCC1` gave TROY NFkB inh 44.7, TWEAK-Fn14 inh 57.5*, EWS-Fli block -11.7 and LGR2 inh 22.4.
`Cc1cccc(N2CCN(C(=O)c3ccc(N4CCCC4=O)cc3)CC2C)c1` (stereo not given) gave TROY NFkB inh 23.9, TWEAK-Fn14 inh 20.2 and PAX8 reporter 8.7.
CC1(C)N=C(N)N=C(N)N1c1ccc(Oc2ccc(Cl)cc2)c(Cl)c1 was read as TROY NFkB inh 10.9, TWEAK-Fn14 inh 37.3, EWS-Fli block 47.6, LGR2 inh 14.1 and PAX8 reporter 60.3*.
Screening COc1ccc2cc3c(N)nn(C(=O)c4ccc(Cl)c([N+](=O)[O-])c4)c3nc2c1 returned TROY NFkB inh 21.8, TWEAK-Fn14 inh 54.7*, EWS-Fli block -3.5 and PAX8 reporter -0.2.
Screening O=C(C[C@@H]1CC[C@H]2[C@@H](COC[C@@H](O)CN2CC2CCCCC2)O1)NCc1ccc(F)cc1 returned EWS-Fli block 69.7*, LGR2 inh -6.2 and PAX8 reporter -23.2.
For COc1cc(/C=C/c2ccc3cccc(O)c3n2)cc(Br)c1OC the results were TROY NFkB inh -33.1, TWEAK-Fn14 inh 19.0, EWS-Fli block -58.2, LGR2 inh -85.0 and PAX8 reporter -11.6.
COc1ccc(OC)c(C2=NOC(C(=O)N3CCCc4ccccc43)C2)c1 (stereo not given) was read as TROY NFkB inh 38.6, TWEAK-Fn14 inh 55.2* and PAX8 reporter -30.8.
`Cc1cc(NC(=O)c2ccc3c(c2)OCO3)no1` gave TROY NFkB inh -31.6, TWEAK-Fn14 inh 11.0 and LGR2 inh 3.2.
Screening NCCc1c(-c2ccccc2)n(-c2ccccc2)c2ccccc12 returned TROY NFkB inh -13.7, TWEAK-Fn14 inh -22.4, EWS-Fli block 12.6, LGR2 inh 58.1* and PAX8 reporter -6.3.
